The results in this text go back to PubChem BioAssay AID1220 (Sanford-Burnham Center for Chemical Genomics, 2008).

Each structure is given as a SMILES string. In all, about 190,000 compounds went through this assay and about 1,300 (0.68%) were called active. The sample holds actives, similar compounds and a random draw of the others, so the mix is not that of the screen. Values without a mark were called inactive. Cut-off read from the data, not from the text of the source: active = inhibition above about 50%; inactive = the rest.

The target in this assay is Mannose-6-phosphate isomerase (Homo sapiens) (UniProt P34949). As to the kind of experiment: human PMI inhibitors, high substrate, primary screen, biochemical, fluorescence intensity, high mannose 6-phosphate (AID 1220). The settings on record: recombinant PMI enzyme, coupled fluorescence intensity; at 20 µM; stronger effect = higher value.
Sequence of Mannose-6-phosphate isomerase (Homo sapiens) (P34949 whole entry, looked up): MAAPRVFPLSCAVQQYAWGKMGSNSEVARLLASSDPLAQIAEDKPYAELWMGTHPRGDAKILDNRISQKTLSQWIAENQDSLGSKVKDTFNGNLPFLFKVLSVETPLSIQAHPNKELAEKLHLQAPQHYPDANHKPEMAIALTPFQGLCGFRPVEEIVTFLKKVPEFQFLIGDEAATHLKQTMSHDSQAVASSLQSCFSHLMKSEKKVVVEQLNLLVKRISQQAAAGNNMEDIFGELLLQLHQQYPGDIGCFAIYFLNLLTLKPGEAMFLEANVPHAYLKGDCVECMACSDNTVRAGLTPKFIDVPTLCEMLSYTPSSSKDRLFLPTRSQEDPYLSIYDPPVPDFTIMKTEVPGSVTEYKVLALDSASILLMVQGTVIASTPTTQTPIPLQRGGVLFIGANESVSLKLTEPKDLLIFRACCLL
Broadly, the inhibition is the change of the read-out against control, counted positive when it falls. `COc1ccc(/C=N/Nc2nccnc2Cl)cc1`: the inhibition was -6.9%.

On to `COc1ccc(NC(=O)/C(N=Nc2cc(S(=O)(=O)Nc3ccc(OC)cc3)ccc2OC)=C(\C)O)cc1`, for which the inhibition was -1%.

For the compound `CCOc1ccc(N=C2NN=C(c3cc(C)n(CC4CCCO4)c3C)CS2)cc1` (stereo not drawn), the inhibition was -81.4%.

Turning to `CCOc1cc(N2CCOCC2)c(OCC)cc1NC(=O)C1CCCC1`, the inhibition is -1%.

Turning to `CC(=O)C1=C(C)OC(N)=C(C#N)C1c1ccncc1` (stereo not drawn), the inhibition is -5.8%.

For `O=C(NC(=S)N1CCCCC1)c1cccnc1`, the inhibition was -1.5%.

Turning to `OCc1ccnc2c(O)cccc12`, the inhibition was 59.6% (active).

As to `CCN(CC)C(=O)Cn1cc(S(=O)(=O)CC(=O)NCCc2ccc(OC)c(OC)c2)c2ccccc21`, the inhibition was 20.4%.

As to `Cc1noc(C)c1S(=O)(=O)N1CCC(C(=O)NCCN2CCC(C)CC2)CC1`, the inhibition was 7.6%.

Regarding `Cc1ccccc1C(=O)NC1CCN(Cc2nnnn2Cc2ccc(F)cc2)CC1`, the inhibition was 4.6%.

For the compound `CSc1nc(O)c(C2OC(=O)c3ccccc32)c(=O)[nH]1` (stereo not drawn), the inhibition was 8.9%.

With `Cc1ccc2cc(CN(Cc3ccccc3)Cc3nnnn3C3CCCC3)c(=O)[nH]c2c1`, the inhibition is 5.3%.

On to `O=C(Cn1cc(C(F)(F)F)cc(Cl)c1=O)Nc1cc(Cl)cc(Cl)c1`, for which the inhibition is 13.7%.

`CCN(CC)S(=O)(=O)c1cccc(NC(=O)c2cc(=O)[nH]c3ccccc23)c1`: the inhibition is 4.5%.

As to `Cc1ccccc1Cc1ccc(Cl)nn1`, the inhibition was -8.8%.

On to `O=C1CN(CC(=O)Nc2cccc(Cl)c2Cl)c2ccccc2N1`, for which the inhibition was -43.6%.

As for `CCC(C)(C(=O)NC1CCCC1)N(Cc1cccs1)C(=O)c1ccccn1` (stereo not drawn), the inhibition was 59.3% (active).

For the compound `CCOC(=O)Cn1c(=O)oc2cc(S(=O)(=O)Nc3ccc(F)cc3)ccc21`, the inhibition is -4.3%.

As for `Cc1ccc(CN2CCN(/N=C/c3ccc(Cl)c([N+](=O)[O-])c3)CC2)cc1`, the inhibition is 15.3%.

For `O=C1Nc2c(Br)cc(Br)cc2C1(O)N1CCOCC1` (stereo not drawn), the inhibition was 55.6% (active).

For `Cc1nnc(Sc2cc(NCCO)c([N+](=O)[O-])c3nonc23)s1`, the inhibition was 16.6%.

For the compound `Clc1ccc(OCCSc2ncccn2)cc1`, the inhibition was 11.9%.

For the compound `CN1C=CC2=C(C#N)C(N)C(C#N)(C#N)C(c3ccccc3)C2C1` (stereo not drawn), the inhibition was 18.5%.

Turning to `CCC(C)C(=O)N1c2ccccc2C(=C2SC(C(=O)OC)=C(C(=O)OC)S2)C(=S)C1(C)C` (stereo not drawn), the inhibition is 48.7%.

Take `Cc1nnc(SCC(=O)N2CCN(S(=O)(=O)c3ccccc3)CC2)n1Cc1ccccc1`: the inhibition is 57.8% (active).

For the compound `COc1ccc(S(=O)(=O)N2CCOC2CNC(=O)C(=O)NCCc2ccc(OC)c(OC)c2)cc1` (stereo not drawn), the inhibition was -0.2%.

On to `CCn1c(SCC(=O)N2CCCCC2C)nc2ccsc2c1=O` (stereo not drawn), for which the inhibition is -3.6%.

As to `Cn1cccc1CNC(=O)Nc1ccccc1`, the inhibition is -5.8%.

For the compound `Cc1cc2n(n1)SC(Nc1ccccc1)N2` (stereo not drawn), the inhibition was -0.8%.

As for `COc1cc(/C=C(\C#N)c2nc3ccc(C)cc3[nH]2)c([N+](=O)[O-])cc1OC`, the inhibition is 47.8%.

Consider `O=c1[nH]c2cc3c(cc2cc1CN(Cc1nnnn1CC1CCCO1)C1CCCC1)OCO3` (stereo not drawn), for which the inhibition was -6.2%.

On to `Cc1cc(C)nc(NS(=O)(=O)c2ccc(Br)cc2)n1`, for which the inhibition is -3.5%.

As for `Cc1ccccc1NC(=O)CC(O)(C(F)(F)F)C(F)(F)F`, the inhibition was -6%.

On to `O=C(Cc1c(F)cccc1Cl)NC1=NCCS1`, for which the inhibition is 9.7%.

On to `CCOC(=O)c1nn(-c2ccc(C)c(C)c2)cc1O`, for which the inhibition is 12.2%.

Turning to `COc1ccc(/C=N\n2nnc3ccccc32)cc1`, the inhibition is -4.2%.

Consider `COc1ccccc1NC(C)=O`, for which the inhibition was 9.5%.

Regarding `CCCc1nc(N)c(C#N)c(N)c1C#N`, the inhibition was 3.2%.

Take `CCc1nnc(NC(=O)CCC(=O)N2CCN(CCc3ccccc3)CC2)s1`: the inhibition is -5.9%.

As to `C#CCNC(=O)C1=C[C@@H](c2ccc(C(F)(F)F)cc2)C[C@@H](OCCCCO)O1`, the inhibition is 38.5%.

With `CCOC(=O)c1c2ccc(OCC(=O)N/N=C/c3ccccc3C(F)(F)F)cc2n2ccccc12`, the inhibition was 64.2% (active).

In the case of `C=CCNc1nc(N2CCCCC2)c(C#N)c2c1CN(Cc1ccccc1)CC2`, the inhibition was 55.6% (active).

On to `O=C(/C=C\NCC(=O)c1ccccc1)c1ccc(F)cc1`, for which the inhibition was -70.8%.

Take `CCn1cc(C(=O)NCCCN2CCN(C)CC2)c(=O)c2cc(S(=O)(=O)N3CCc4ccccc4C3)ccc21`: the inhibition is -2.9%.

Take `N#Cc1c(Nc2cccc(F)c2)sc2c(O)cc(=O)[nH]c12`: the inhibition was 55.8% (active).

With `Cc1ccc(S(=O)(=O)Nc2cccc3cccnc23)cc1`, the inhibition is 16.3%.

In the case of `CCc1ccc(S(=O)(=O)/N=C2/C=C(Sc3ncn[nH]3)C(=O)c3ccccc32)cc1`, the inhibition is 90.6% (active).

Consider `CCOc1cc(N2CCOCC2)c(OCC)cc1NC(=O)c1ccc(S(C)(=O)=O)cc1`, for which the inhibition is 54.7% (active).

As to `CCOC(=O)Cc1csc(NC(=O)NC2(C(F)(F)F)Oc3cc(Cl)c(Cl)cc3O2)n1`, the inhibition was 54.7% (active).

Consider `CCn1c(CN2CCN(CCO)CC2)nc2ccccc21`, for which the inhibition was 2.7%.

As for `O=C(CCNc1ccc(Cc2ccncc2)cc1)c1cccc([N+](=O)[O-])c1`, the inhibition was 47.7%.

On to `COc1ccc(CNCC(O)(c2ccc(Cl)cc2)c2ccc(Cl)cc2)cc1OC`, for which the inhibition is 55.1% (active).

Turning to `CSc1nc(Cl)cc(Nc2ccccc2N)n1`, the inhibition was -3%.

`O=C1c2ccccc2-c2onc3ccc(N4CCCC4)c1c23`: the inhibition was 62.6% (active).

As to `COc1cc2c(C#N)c(N3CCOCC3)nc(N)c2c(N)n1`, the inhibition is 22%.

Consider `CCN1/C(=C/c2cc[n+](C)cc2)C=Cc2cc(C)ccc21`, for which the inhibition was 66.7% (active).

As for `COc1ccc(C(=O)C[n+]2cn(C(F)F)c3ccccc32)c(F)c1`, the inhibition is -11.8%.

Take `O=C(Nc1cc(S(=O)(=O)N2CCOCC2)ccc1N1CCOCC1)c1ccc(S(=O)(=O)N2CCCCC2)cc1`: the inhibition was -10.7%.

On to `NC1CCCCC1N=Cc1c(O)n(CCc2ccc(F)cc2)c(=O)[nH]c1=O` (stereo not drawn), for which the inhibition is 2.4%.

Consider `CC(=O)NC(c1ccc(Cl)cc1)c1c(O)ccc2ccc(O)cc12` (stereo not drawn), for which the inhibition was 69.9% (active).

As to `O=c1c2ccccc2nc2ccc(N3CCOCC3)nn12`, the inhibition is 0.2%.

For the compound `CN(C)c1nc(N)nc(-c2nc3ccccc3s2)n1`, the inhibition was 6.8%.

As to `CC(=O)N1CCc2cc(NC(=O)c3ccc(C)cc3)ccc21`, the inhibition was 3.7%.

Regarding `Cc1ccc(Oc2ccc(Cl)cc2N)cc1`, the inhibition was -7.7%.

For the compound `COc1cc(/C=C(\C#N)C(=O)NCCc2ccccc2)cc(OC)c1O`, the inhibition was 57.6% (active).

`CCOc1ccc2nc(NS(=O)(=O)c3ccc4c(c3)n(C)c(=O)n4C)sc2c1`: the inhibition is -21%.

Regarding `CCN(CC)CCCNC(=O)c1cn(CC)c2ccc(S(=O)(=O)N3CCc4ccccc4C3)cc2c1=O`, the inhibition is 0%.

Turning to `COc1ccc(C2=NN(C(=O)CSc3ncccn3)C(c3cccc(OC)c3OC)C2)cc1` (stereo not drawn), the inhibition was 0.9%.

Regarding `O=[N+]([O-])c1ccccc1Nc1ccccc1`, the inhibition is -3.7%.

Turning to `Clc1ccc(/C=N/c2c(-c3ccc(Cl)cc3)nc3n2CCS3)cc1`, the inhibition was 0.3%.

Take `O=c1cc(O)c2sc(Nc3ccc(F)c(Cl)c3)nc2[nH]1`: the inhibition was 57.5% (active).

As for `COc1cc(C(=O)O/N=C(\N)c2ccc([N+](=O)[O-])cc2)cc(OC)c1OC`, the inhibition is 5.3%.

Turning to `CCCCCn1c(=O)[nH]c2c(c1=O)CCC2`, the inhibition is 4.7%.

With `CCC1Sc2ccccc2N(CC(=O)NCc2ccc3c(c2)OCO3)C1=O` (stereo not drawn), the inhibition is -3.8%.

With `O=C(Nc1c(F)cc(F)cc1Br)c1cc2nc(C(F)F)cc(C(F)F)n2n1`, the inhibition was 18.1%.

For `O=C(CN1C(=O)C2C3C=CC(C3)C2C1=O)NCc1ccco1` (stereo not drawn), the inhibition is 57% (active).

Take `Brc1ccc(-c2nc(-c3ccccn3)no2)o1`: the inhibition is -1.3%.

Consider `O=C(Nc1cccc(N=Cc2cc(Cl)cc(Br)c2O)c1)c1ccco1`, for which the inhibition is 44.4%.

In the case of `CCOc1ccc(NC(=O)c2ccc(NC(=S)NC3CCCCC3)cc2)cc1`, the inhibition is 52.6% (active).

Take `COC(=O)C1Sc2[nH]c(=O)sc2C(c2ccc(Cl)cc2)C1C(=O)OC` (stereo not drawn): the inhibition was 34.7%.

For the compound `COc1ccc(-c2cc(C(=O)Nc3c(C)nn(Cc4ccc(Cl)cc4)c3C)no2)cc1`, the inhibition is 1.1%.

In the case of `CC(=O)Nc1cccc(NC(=O)Nc2ccc(F)cc2F)c1`, the inhibition was 19.6%.

Regarding `COc1ccc(N2CCN(C(=O)c3ccc(SC)cc3OC)CC2)cc1`, the inhibition is 21.7%.

Consider `Cn1c(NC(=O)C2CCCO2)cc(=O)n(C)c1=O` (stereo not drawn), for which the inhibition is 42.3%.

Turning to `Cc1cc(Cl)ccc1NC(=O)Cn1cncn1`, the inhibition is 62.6% (active).

`Cc1c(Cl)cccc1NC(=O)Nc1ccc(C(N)=O)cc1`: the inhibition is 3.7%.

Turning to `OCC(CO)(CO)N=Cc1cc(Br)ccc1O`, the inhibition is 27%.

For `Cc1noc(C)c1S(=O)(=O)Nc1ccc(C(=O)NCCc2ccccc2)cc1`, the inhibition was 3.4%.

On to `CCCn1c(C)cc(/C=C(\C#N)C(=O)OCC(=O)NC(=O)NC(C)(C)C)c1C`, for which the inhibition was -3.7%.

For the compound `CCOC(=O)c1cc2c(ccn2C)n1CC(=O)N1CCCC(C)C1` (stereo not drawn), the inhibition is 7.2%.

Take `Cc1cccc(-n2nc3c(c2NC(=O)c2ccc(Br)o2)CSC3)c1`: the inhibition was -0.5%.

As to `Cc1ccccc1-n1c(=O)cc(N2CCCCCC2)[nH]c1=O`, the inhibition is 62.9% (active).

In the case of `COc1ccccc1Oc1ccc2c(c1)C(=O)N(c1ccc(Br)c3cccnc13)C2=O`, the inhibition is 8.4%.

Take `CN(C)C(=O)c1ccc2c(c1[N+](=O)[O-])C(=O)c1ccccc1C2=O`: the inhibition is -16.2%.

On to `COc1ccc(N=Cc2cc(Cl)ccc2O)cc1Cl`, for which the inhibition was 40.6%.

For `CN1CCN(C(c2cccnc2)c2ccc3cccnc3c2O)CC1` (stereo not drawn), the inhibition is 39.6%.

Consider `O=C(O)c1ccccc1C(=O)Nc1ccc(Br)c2cccnc12`, for which the inhibition was 53.1% (active).

For the compound `O=c1cc(C(F)(F)F)nc(-c2ccccc2)[nH]1`, the inhibition is 0.9%.
